# Data: PubChem BioAssay (Tox21)
# Where “and” joins values, the source holds several entries; their conditions need not be identical. Equal values may be shown once. Inconclusive results are not listed. A call without a number means that no potency is given here. A structure can be active in one record and inactive in another. Calls of active or inactive are those of the source. Unless noted, the call rests on the fitted dose curve; in most records, active means well fitted curve in the direction sought with a large enough effect in the repeat runs; inconclusive means weak or mixed curves; inactive means no such curve, though single readings can be large; an effect the other way counts as inactive or inconclusive.
# What was measured:
# [1] = qHTS assay to identify small molecule agonists of H2AX (AID 1224845; active means well fitted activation curve with a large enough effect in the signal ratio in the repeat runs, not every such curve was filed as active; the % refers to the signal ratio; further: potency means the concentration at half of the fitted maximal effect)
# Procedure, shortened: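 Wild-type CHO-K1 cells plated overnight, then exposed 3 hr at 37C to compounds at 15 concentrations (0.76% DMSO). Lysed, then HTRF anti-pH2AX(S139)-cryptate/anti-H2AX-d2 detection after 24 hr at room temperature; emissions 665 and 620 nm.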
# [2] = qHTS assay to identify small molecule agonists of the hypoxia (HIF-1) signaling pathway (AID 1224846; active means well fitted activation curve with a large enough effect in the signal ratio in the repeat runs, not every such curve was filed as active; the % refers to the signal ratio)
# Procedure, shortened: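 HRE-bla ME-180 cells (beta-lactamase reporter under hypoxia response element) were plated at 2,000 cells/well in medium with 0.5% dialyzed FBS, rested 5 hrs, then given compounds in DMSO for 17 hrs at 37C, 5% CO2. Reporter induction was read with CCF4-AM FRET substrate.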
# [3] = qHTS assay to identify small molecule agonists of H2AX - cell viability counter screen (AID 1224847; calls by dose curve; further: nearly all actives have a fitted effect of over 30% in size; further: potency means the concentration at half of the fitted maximal effect)
# Procedure, shortened: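 Counter-screen for viability: CellTiter-Glo ATP luminescence read after 3 h compound treatment (15-point titration, 0.76% DMSO final) of CHO-K1 cells at 37C, with 30 min room-temperature reagent incubation.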
# [4] = qHTS RealTime-Glo MT Cell Viability Assay in HepG2 cells - 24 hour (AID 1224867); further: nearly all actives have a fitted effect of over 50% in size; further: potency means the concentration at half of the fitted maximal effect
# Procedure, shortened: (§1)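 Compound treatment began 5 h after plating HepG2 cells (600/well) with NanoLuc luciferase and prosubstrate. Plates stayed at 37 C for 40 h; luminescence was captured at six time points, 0 h through 40 h.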
# [5] = qHTS RealTime-Glo MT Cell Viability Assay in HEK293 cells - 32 hour (AID 1224868); further: nearly all actives have a fitted effect of over 50% in size; further: potency means the concentration at half of the fitted maximal effect
# Procedure, shortened: (§2)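 Quantitative high-throughput screen of the Tox21 10K library in HEK293: cells and RealTime-Glo reagents plated together, compound added at 5 h, luminescence monitored through 40 h at 37 C.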
# [6] = qHTS RealTime-Glo MT Cell Viability Assay in HepG2 cells - 40 hour (AID 1224870); further: nearly all actives have a fitted effect of over 50% in size
# Procedure, shortened: (§3)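 HepG2 cells mixed with RealTime-Glo MT reagents (NanoLuc plus cell-permeant prosubstrate) were seeded at 600 cells/well, incubated 5 h at 37 C/5% CO2, then pinned with compounds in DMSO; nonlytic luminescence tracked viability during 40 h treatment.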
# [7] = A CellTox Green Cytotoxicity Assay to monitor cytotoxicity in HEK293 cells - 40 hour (AID 1224871); further: nearly all actives have a fitted effect of over 45% in size; further: potency means the concentration at half of the fitted maximal effect
# Procedure, shortened: (§4)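 HEK293 cells premixed with CellTox Green dye were seeded at 600 cells/well and left 5 h at 37 C/5% CO2 before pin transfer of 23 nL compound in DMSO. Fluorescence from dye bound to dead-cell DNA was read during 40 h treatment.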
# [8] = qHTS RealTime-Glo MT Cell Viability Assay in HEK293 cells - 16 hour (AID 1224872); further: nearly all actives have a fitted effect of over 50% in size; further: potency means the concentration at half of the fitted maximal effect
# Procedure, shortened: as §2
# [9] = qHTS RealTime-Glo MT Cell Viability Assay in HepG2 cells - 8 hour (AID 1224873); further: nearly all actives have a fitted effect of over 55% in size; further: potency means the concentration at half of the fitted maximal effect
# Procedure, shortened: as §3
# [10] = qHTS RealTime-Glo MT Cell Viability Assay in HEK293 cells - 40 hour (AID 1224874); settings: RealTime-Glo luminescence; max response: stronger effect = lower value; further: nearly all actives have a fitted effect of over 50% in size; further: potency means the concentration at half of the fitted maximal effect
# Procedure, shortened: (§5)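 HEK293 cells mixed with RealTime-Glo reagents (NanoLuc plus cell-permeant prosubstrate) at 600 cells/well, preincubated 5 h at 37 C/5% CO2, then given 23 nL compound in DMSO. Nonlytic luminescence from viable cells was read at 0, 8, 16, 24, 32 and 40 h.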
# [11] = A CellTox Green Cytotoxicity Assay to monitor cytotoxicity in HEK293 cells - 24 hour (AID 1224875); further: nearly all actives have a fitted effect of over 45% in size; further: potency means the concentration at half of the fitted maximal effect
# Procedure, shortened: as §4
# [12] = A CellTox Green Cytotoxicity Assay to monitor cytotoxicity in HepG2 cells - 16 hour (AID 1224876); further: nearly all actives have a fitted effect of over 45% in size; further: potency means the concentration at half of the fitted maximal effect
# Procedure, shortened: (§6)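 HepG2 cells were seeded together with the CellTox Green dye at 600 cells/well, left 5 h at 37 C/5% CO2, then given compounds in DMSO. Fluorescence from dye bound to dead-cell DNA was read repeatedly over 40 h of treatment at 37 C.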
# [13] = qHTS RealTime-Glo MT Cell Viability Assay in HepG2 cells - 32 hour (AID 1224877); further: nearly all actives have a fitted effect of over 55% in size; further: potency means the concentration at half of the fitted maximal effect
# Procedure, shortened: as §1
# [14] = A CellTox Green Cytotoxicity Assay to monitor cytotoxicity in HepG2 cells - 24 hour (AID 1224878); further: nearly all actives have a fitted effect of over 45% in size; further: potency means the concentration at half of the fitted maximal effect
# Procedure, shortened: as §6
# [15] = A CellTox Green Cytotoxicity Assay to monitor cytotoxicity in HepG2 cells - 40 hour (AID 1224879); further: nearly all actives have a fitted effect of over 40% in size; further: potency means the concentration at half of the fitted maximal effect
# Procedure, shortened: as §6
# [16] = qHTS RealTime-Glo MT Cell Viability Assay in HEK293 cells - 0 hour (AID 1224880)
# Procedure, shortened: as §5
# [17] = A CellTox Green Cytotoxicity Assay to monitor cytotoxicity in HEK293 cells - 32 hour (AID 1224881); further: nearly all actives have a fitted effect of over 40% in size; further: potency means the concentration at half of the fitted maximal effect
# Procedure, shortened: as §4
# [18] = qHTS assay to identify small molecule antagonists of the estrogen related receptor (ERR) signaling pathway from Tox21 library (AID 1224848); further: nearly all actives have a fitted effect of over 50% in size; further: potency means the concentration at half of the fitted maximal effect
# Procedure, shortened: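 Cells: ERR line, 2,000/well; 6 h preincubation 37 C/5% CO2. Cpd in DMSO via pin tool; 18 h, 37 C. ONE-Glo, 30 min RT, luminescence.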
# [19] = qHTS assay to identify small molecule agonists of the estrogen related receptor (ERR) signaling pathway from Tox21 library (AID 1224849; calls by dose curve; further: nearly all actives have a fitted effect of over 15% in size); settings: ERR reporter cell line, ONE-Glo luciferase, 18 h
# Procedure, shortened: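 ERR reporter cell line (NTP) seeded, rested 6 h at 37 C/5% CO2, then pinned with Tox21 compounds in DMSO. After 18 h at 37 C, ONE-Glo luciferase luminescence was read following 30 min at room temperature.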
# [20] = A CellTox Green Cytotoxicity Assay to monitor cytotoxicity in HEK293 cells - 0 hour (AID 1224869); further: nearly all actives have a fitted effect of over 50% in size
# Procedure, shortened: as §4
smiles,measurement,setting,value
CC(C)CON=O,Potency,[1],inactive
same,outcome,[2],inactive
same,Potency,[3],inactive
same,Potency,[4],inactive
same,Potency,[5],inactive
same,Potency,[6],inactive
same,Potency,[7],inactive
same,Potency,[8],inactive
same,Potency,[9],inactive
same,max response,[10],8.89% (inactive) and 0.247% (inactive)
same,Potency,[11],inactive
same,Potency,[12],inactive
same,Potency,[13],inactive
same,Potency,[14],inactive
same,Potency,[15],inactive
same,Potency,[16],inactive
Cc1ccc([N+](=O)[O-])cc1,Potency,[1],inactive
same,outcome,[2],inactive
same,Potency,[3],inactive
same,Potency,[4],inactive
same,Potency,[5],inactive
same,Potency,[7],inactive
same,Potency,[8],inactive
same,Potency,[9],inactive
same,max response,[10],7.21% (inactive) and 12.5% (inactive)
same,Potency,[11],inactive
same,Potency,[12],inactive
same,Potency,[13],inactive
same,Potency,[14],inactive
same,Potency,[15],inactive
same,Potency,[16],inactive
same,Potency,[17],inactive
CCCCOCCOC(C)=O,outcome,[2],inactive
same,Potency,[3],inactive
same,Potency,[18],inactive
same,"activity change, positive = activation",[19]; at 92.4 µM (top of the series),1.87% (inactive) and 10.2% (inactive)
same,Potency,[4],inactive
same,Potency,[5],inactive
same,Potency,[20],inactive
same,Potency,[7],inactive
same,Potency,[8],inactive
same,Potency,[9],inactive
same,max response,[10],4.03% (inactive) and 1.95% (inactive)
same,Potency,[11],inactive
same,Potency,[12],inactive
same,Potency,[13],inactive
same,Potency,[14],inactive
same,Potency,[15],inactive
same,Potency,[16],inactive
COP(=S)(OC)Oc1ccc(Sc2ccc(OP(=S)(OC)OC)cc2)cc1,outcome,[2],inactive
same,Potency,[3],inactive
same,Potency,[18],27.3 µM (active) and inactive
same,"activity change, positive = activation",[19]; at 42.5 µM (top of the series),-3.82% (inactive)
same,"activity change, positive = activation",[19]; at 92.4 µM (top of the series),-40% (inactive)
same,Potency,[4],inactive
same,Potency,[5],inactive
same,Potency,[6],inactive
same,Potency,[7],inactive
same,Potency,[8],inactive
same,Potency,[9],inactive
same,max response,[10],5.12% (inactive)
same,Potency,[11],inactive
same,Potency,[12],inactive
same,Potency,[13],inactive
same,Potency,[14],inactive
same,Potency,[15],inactive
same,Potency,[16],inactive
same,Potency,[17],inactive
CCOC(=O)c1ccccc1N,Potency,[1],inactive
same,outcome,[2],inactive
same,Potency,[3],inactive
same,Potency,[4],inactive
same,Potency,[5],inactive
same,Potency,[6],inactive
same,Potency,[7],inactive
same,Potency,[8],inactive
same,Potency,[9],inactive
same,max response,[10],-0.283% (inactive) and 0.344% (inactive)
same,Potency,[11],inactive
same,Potency,[12],inactive and 49 µM (active)
same,Potency,[13],inactive
same,Potency,[14],inactive and 49 µM (active)
same,Potency,[15],inactive and 54.9 µM (active)
same,Potency,[16],inactive
same,Potency,[17],inactive
CC1(C)Cc2cccc(O)c2O1,Potency,[1],inactive
same,outcome,[2],inactive
same,Potency,[3],inactive
same,Potency,[4],inactive
same,Potency,[5],inactive
same,Potency,[6],inactive
same,Potency,[7],inactive
same,Potency,[8],inactive
same,Potency,[9],inactive
same,max response,[10],1.32% (inactive) and -0.986% (inactive)
same,Potency,[11],inactive
same,Potency,[12],inactive
same,Potency,[13],inactive
same,Potency,[14],inactive
same,Potency,[15],inactive
same,Potency,[16],inactive
CC(C)(O)C(=O)Nc1ccc([N+](=O)[O-])c(C(F)(F)F)c1,outcome,[2],inactive
same,Potency,[3],57.8 µM (active) and 73.6 µM (active)
same,Potency,[18],9.89 µM (active) and 17.8 µM (active)
same,"activity change, positive = activation",[19]; at 42.5 µM (top of the series),-39.6% (inactive)
same,"activity change, positive = activation",[19]; at 92.4 µM (top of the series),-47.4% (inactive)
same,Potency,[4],inactive
same,Potency,[5],25.1 µM (active) and 16 µM (active)
same,Potency,[20],inactive
same,Potency,[6],inactive
same,Potency,[7],inactive
same,Potency,[8],25.1 µM (active) and 25.3 µM (active)
same,Potency,[9],inactive
same,Potency,[10],22.3 µM (active) and 17.9 µM (active)
same,Potency,[11],inactive
same,Potency,[12],inactive
same,Potency,[13],inactive
same,Potency,[14],inactive
same,Potency,[15],inactive
same,Potency,[16],inactive
same,Potency,[17],inactive
C[N+](C)(C)CC(=O)[O-],Potency,[1],inactive
same,Potency,[3],inactive
same,Potency,[4],inactive
same,Potency,[5],inactive
same,Potency,[20],inactive
same,Potency,[6],inactive
same,Potency,[7],inactive
same,Potency,[8],inactive
same,Potency,[9],inactive
same,max response,[10],3.4% (inactive) and 10.8% (inactive)
same,Potency,[11],inactive
same,Potency,[12],inactive
same,Potency,[13],inactive
same,Potency,[14],inactive
same,Potency,[15],inactive
same,Potency,[16],inactive
O=S(=O)(O)C(F)(F)C(F)(F)C(F)(F)C(F)(F)C(F)(F)C(F)(F)C(F)(F)C(F)(F)F,outcome,[2],inactive
same,Potency,[3],inactive
same,Potency,[18],inactive
same,"activity change, positive = activation",[19]; at 92.4 µM (top of the series),-7.99% (inactive) and -0.0044% (inactive) and -21.1% (inactive)
same,Potency,[4],inactive
same,Potency,[5],inactive
same,Potency,[6],inactive
same,Potency,[7],33 µM (active) and inactive and 21.9 µM (active)
same,Potency,[8],inactive
same,Potency,[9],inactive
same,max response,[10],-24.5% (inactive) and 0.151% (inactive)
same,Potency,[12],18.6 µM (active) and inactive
same,Potency,[13],inactive
same,Potency,[14],18.6 µM (active) and inactive
same,Potency,[15],16.5 µM (active) and inactive
same,Potency,[16],inactive
same,Potency,[17],33 µM (active) and inactive and 21.9 µM (active)
CC(C)(c1ccccc1)c1ccc(O)c(C(C)(C)c2ccccc2)c1,Potency,[1],39.7 µM (active)
same,Potency,[3],28.1 µM (active) and 56.6 µM (active)
same,Potency,[18],42.9 µM (active) and 48.6 µM (active)
same,"activity change, positive = activation",[19]; at 92.4 µM (top of the series),-71.4% (inactive) and -64.9% (inactive)
same,Potency,[4],54.4 µM (active) and 43.6 µM (active)
same,Potency,[5],19.3 µM (active) and 30.9 µM (active)
same,Potency,[20],inactive
same,Potency,[7],24.3 µM (active) and 43.6 µM (active)
same,Potency,[8],21.7 µM (active) and 43.6 µM (active)
same,Potency,[9],48.5 µM (active) and 38.9 µM (active)
same,Potency,[10],17.2 µM (active) and 43.6 µM (active)
same,Potency,[11],43.2 µM (active) and 49 µM (active)
same,Potency,[12],48.5 µM (active) and 43.6 µM (active)
same,Potency,[13],49 µM (active)
same,Potency,[14],48.5 µM (active) and 43.6 µM (active)
same,Potency,[15],54.4 µM (active) and 43.6 µM (active)
same,Potency,[16],inactive
